The values below come from PubChem BioAssay (NCATS).

The structures appear in SMILES notation. Several values for one entry are separate records, joined by “and”; a condition that tells them apart may be missing. Identical values can stand only once. Inconclusive results are not listed. A number with no mark means an inactive call. Activity calls are given as the source filed them. The call rests on the fitted dose curve; in most records, active means well fitted curve in the direction sought with a large enough effect; inconclusive means small, poorly fitted or top-dose-only effect, or another doubt; inactive means no such curve, though single readings can be large; an effect the other way counts as inactive or inconclusive.

A short description of test [1]: Viability qHTS for spleen associated tyrosine kinase inhibitor (SYKi) naive MV4-11 cells (AID 1963823). Further: nearly all actives have a fitted effect of over 40% in size. Further: potency means the concentration at half of the fitted maximal effect. The essentials: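 Seeding of 500 SYKi-naive MV4-11 cells per well onto pre-dispensed compounds preceded a 72 hr incubation at 37 C. Luminescent CellTiter-Glo signal, read after 10 min at room temperature, reflected viable cells.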
Background: In qHTS, concentration-response curves come from the screen itself.

Test [2] in a line: Viability qHTS for spleen associated tyrosine kinase inhibitor (SYKi) drug resistant MV4-11 cells (AID 1963824). Further: nearly all actives have a fitted effect of over 35% in size. Further: potency means the concentration at half of the fitted maximal effect. The method in brief: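 SYK-inhibitor-resistant MV4-11 AML cells were seeded at 500 per well onto compound and cultured 72 hours (37 °C, 5% CO2). CellTiter-Glo was then added, and after 10 min at room temperature, luminescence gave viability.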
A short description of test [3]: Quantitative highthroughput screen to assess conditional lethalithy of P12 Ichikawa cells grown in Human Plasma-Like Medium with dialyzed fetal bovine serum (HPLM+ds) (AID 1963879). Further: series mostly up to about 46 µM; nearly all actives have a fitted effect of over 35% in size. To be noted: Potency: viability. The essentials: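 Each medium arm—HPLM with 10% dialyzed FBS, or RPMI1640 with 5 mM glucose and 10% untreated or dialyzed FBS—was screened against an 11-point, 3-fold compound titration for 48 h at 37 °C, with CellTiter-Glo luminescence as endpoint.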

Test [4] in a line: Cellular viability qHTS for adrenocortical cancer (ACC) cell line NCI-H295R (AID 1963990). Further: nearly all actives have a fitted effect of over 60% in size. Further: potency means the concentration at half of the fitted maximal effect. The essentials: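 Adrenocortical carcinoma cells, suspended at 300 000 cells/mL in serum-free DMEM plus ITS, rested overnight before pin transfer of compound. After two days' incubation, ATP-dependent luminescence was recorded and curve-fitted.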
Test [5] is described as follows: Cellular viability qHTS for adrenocortical cancer (ACC) cell line SW-13 (AID 1963989). Further: nearly all actives have a fitted effect of over 65% in size. Further: potency means the concentration at half of the fitted maximal effect.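 On activity (max response): cells grown in serum-free medium with ITS supplement; on the % scale 0 is the no-effect control and ±100 the full control effect.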 To be noted: SW-13 ACC cells viability, CellTiter-Glo, 48 h; activity (max response): hits give low values. The essentials: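 IC50 and maximal-response values come from four-parameter logistic fits of titration data. SW-13 cells in serum-free medium received compounds (up to 46 uM final) for 48 h before CellTiter-Glo luminescence.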

For the compound `COc1ccc(N(C(=O)Oc2c(C)cccc2C)c2ccnc(Nc3ccc(N4CCN(C)CC4)cc3)n2)c(OC)c1`, the Potency in test [1] is 1.48 µM (active); in test [2], 1.16 µM (active) and 2.35 µM (active); in test [4] it was 12.6 µM (active). Further, the Potency entry in test [3] was “inactive”.

`CC(=O)OC1(c2ccccc2)CCN(CCc2ccccc2)CC1`: the Potency in test [1] is 39.3 µM (active); in test [2], 44.1 µM (active). The activity (max response) in test [5] is -14.1%.

Consider `COP(=O)(OC)C(O)C(Cl)(Cl)Cl` (centres undefined), for which the Potency entry in test [1], in test [2] and in test [4] was “inactive” in each case. Moreover, the activity (max response) in test [5] was 6.64%.

With `CCOP(=S)(OCC)Oc1cc(C)nc(C(C)C)n1`, the Potency entry in test [1], in test [2] and in test [4] was “inactive” in each case. In addition, the activity (max response) in test [5] was 8.98%.

Turning to `O=C(O)c1ccc2[nH]cc(CCCCN3CC=C(c4ccccc4)CC3)c2c1`, in test [1], the Potency was 9.44 µM (active). For the same compound, the Potency entry in test [2] and in test [4] was “inactive” throughout. In addition, the activity (max response) in test [5] is -1.83%.

With `CCCCCCCCCCCC[N+](C)(C)CCOc1ccccc1`, the Potency is 2.66 µM (active) in test [1], 2.66 µM (active) in test [2], 5.17 µM (active) in test [5] and 23.1 µM (active) in test [4].

With `CC(C)NCC(O)c1ccc(N)c(C#N)c1` (centres undefined), the Potency entry in test [1], in test [2] and in test [4] was “inactive” each time. In addition, the activity (max response) in test [5] is 6.97%.

Turning to `COc1ccc2c(c1OC)C(=O)O[C@H]2[C@@H]1c2cc3c(cc2CCN1C)OCO3`, the Potency entry in test [1], in test [2] and in test [4] was “inactive” each time. In addition, the activity (max response) in test [5] is 8.92%.

With `COc1cc(C[C@@H](C)N)c(OC)cc1C`, the Potency result in test [1], in test [2] and in test [4] was “inactive” each time. Besides, the activity (max response) in test [5] is -18.7%.

Take `COCC(=O)N(c1c(C)cccc1C)C(C)C(=O)OC` (centres undefined): the Potency result in test [1], in test [2] and in test [4] was “inactive” in each case. Further, the activity (max response) in test [5] is 0.998%.

As for `COP(=S)(OC)Oc1ccc(SC)c(C)c1`, the Potency result in test [1], in test [2] and in test [4] was “inactive” each time. In addition, the activity (max response) in test [5] was 5.91%.

With `COc1cc(CC(C)N)cc(OC)c1OC` (centres undefined), the Potency entry in test [1], in test [2] and in test [4] was “inactive” throughout. In addition, the activity (max response) in test [5] is -27.2%.

Regarding `COc1cc2c(cc1F)C(c1ccccc1Cl)=Nc1c(n[nH]c1C)N2`, the values for the Potency in test [1] and in test [2] were 0.517 µM (active) and 1.48 µM (active), respectively. Besides, the activity (max response) in test [5] is -18.7%. Further, the Potency entry in test [4] was “inactive”.

`CCCN1CCO[C@@H]2c3cc(O)ccc3OC[C@H]21`: the Potency result in test [1], in test [2] and in test [4] was “inactive” throughout. Further, the activity (max response) in test [5] was 7.73%.

In the case of `COc1ccc(OC)c(CC(C)N)c1` (centres undefined), the Potency entry in test [1], in test [2] and in test [4] was “inactive” in each case. Further, in test [5], the activity (max response) was -20.2%.

As to `Oc1ccc(Cl)cc1Cc1ccccc1`, the Potency in test [1] was 24.6 µM (active); in test [2], 24.6 µM (active); in test [5] it was 35.5 µM (active); in test [4], 12.6 µM (active) and 23.1 µM (active).

`C[C@@H]1CN(Cc2ccc(F)cc2)CCN1C(=O)COc1ccc(Cl)cc1NC(N)=O`: the Potency was 0.934 µM (active) in test [1], 0.82 µM (active) in test [2], 5.01 µM (active) in test [5] and 20 µM (active) in test [4].

`CN(C)NC(=O)CCC(=O)O`: the Potency result in test [1], in test [2] and in test [4] was “inactive” in each case. The activity (max response) in test [5] was -24.4%.

For `Cc1ccc(N=CN(C)C=Nc2ccc(C)cc2C)c(C)c1`, the Potency result in test [1], in test [2] and in test [4] was “inactive” in each case. For the same compound, the activity (max response) in test [5] is 9.45%.

As to `CN1C(=O)NC(=O)C(C)(C2=CCCCC2)C1=O` (centres undefined), the Potency result in test [1], in test [2] and in test [4] was “inactive” each time. Further, in test [5], the activity (max response) was -0.484%.

`C[N+](C)(C)CCOC(=O)C(O)(c1ccccc1)c1ccccc1`: the Potency result in test [1], in test [2] and in test [4] was “inactive” throughout. Further, the activity (max response) in test [5] was -5.79%.

As to `COc1ccc(C(=O)N2CCCC2=O)cc1`, the Potency entry in test [1], in test [2] and in test [4] was “inactive” in each case. In addition, in test [5], the activity (max response) was -6.45% and 13%.

`CC1(C)C(C=C(Cl)Cl)C1C(=O)OC(C#N)c1cccc(Oc2ccccc2)c1` (centres undefined): in test [1], the Potency was 2.66 µM (active). Further, the Potency entry in test [2] and in test [4] was “inactive” in each case. Also, in test [5], the activity (max response) was 4.33%.

Turning to `NCC(O)c1ccc(O)cc1` (centres undefined), the Potency result in test [1], in test [2] and in test [4] was “inactive” in each case. In addition, the activity (max response) in test [5] was 9.24%.

`COc1cc(N)c(Cl)cc1C(=O)NC1CN2CCC1CC2` (centres undefined): the Potency result in test [1], in test [2] and in test [4] was “inactive” throughout. In addition, the activity (max response) in test [5] is -1.3%.

For `Cc1[nH]ncc1-c1cc2nc([C@@H]3CC4CCN3CC4)[nH]c(=O)c2s1`, the Potency in test [1] is 3.32 µM (active); in test [2] it was 4.17 µM (active); in test [5], 28.2 µM (active); in test [4] it was 28.2 µM (active).

With `Clc1cccc(N2CCNCC2)c1`, the Potency result in test [1], in test [2] and in test [4] was “inactive” in each case. In test [5], the activity (max response) was 2.07%.

Turning to `ClC1=C(Cl)C2(Cl)C(CBr)CC1(Cl)C2(Cl)Cl` (centres undefined), the Potency entry in test [1], in test [2] and in test [4] was “inactive” each time. In addition, in test [5], the activity (max response) was -7.86%.

`C=CCN1CC[C@]23c4c5ccc(O)c4O[C@H]2C(=O)CC[C@@]3(O)[C@H]1C5`: the Potency result in test [1], in test [2] and in test [4] was “inactive” in each case. Also, the activity (max response) in test [5] is -2.59%.

For the compound `CC1(C)CC(O)CC(C)(C)N1O`, the Potency result in test [1], in test [2] and in test [4] was “inactive” each time. Further, in test [5], the activity (max response) is -2.2%.
